From PubChem BioAssay
The list is not random: actives were taken first. Their share in the collection is about 2.2%.
VLA-4 inh – inhibition in a human VLA-4 binding assay. actives 0.2% (n = 330,000). inhibition, % (about 7 µM as worked out from the volumes in the protocol). VLA-4 expressing cells, ligand binding flow cytometry; in the data active = inhibition above about 50%
MEKK2wt PB1 HTS – raises or lowers MEK5 binding to wildtype human MEKK2 PB1 domain | Q9Y2U5 | bead flow cytometry, Alexa488-MEK5 binding to MEKK2 WT; actives lie on both sides | binding response (% of control), % at 10 µM | actives 1.1% (n = 290,000) | AID 1531; in the data active = binding response below about 67% or above about 130%
MEKK2 mut-MEK5 – signal of MEK5 binding to mutant human MEKK2 PB1 domain; percent response, % at 10 µM; bead flow cytometry, Alexa488-MEK5 binding to MEKK2 mutant; actives 0.35% (n = 290,000); in the data active = percent response above about 24%, passing the limit was not always enough
MEKK3 PB1 HTS – raises or lowers MEK5 binding to the human MEKK3 PB1 domain. Q99759. bead-based flow cytometry, Alexa488-MEK5 binding to MEKK3; actives lie on both sides; 0 = blocked by unlabeled MEK5, 100 = vehicle. binding response (% of control), % at 10 µM. actives 1.4% (n = 290,000);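 active = binding response more than 3 SD above or below the average of its plate-row segment, actives on both sides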;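 note: Alexa488 bead fluorescence after subtracting the streptavidin-only scavenger bead signal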
MEKK2wt confirm – raises or lowers MEK5 binding to wildtype human MEKK2, retest. shares compounds with MEKK3 PB1 HTS. bead flow cytometry, Alexa488-MEK5 binding to MEKK2 WT; actives lie on both sides. binding response (% of control), % at 10 µM. actives 2.4% (n = 5,900). AID 1892; in the data active = binding response below about 16% or above about 210%; inactive = in between
MEKK2mut-MEK5 – signal of MEK5 binding to mutant human MEKK2, retest; actives 2% (n = 5,900); AID 1893; percent response, % at 10 µM; bead flow cytometry, Alexa488-MEK5 binding to MEKK2 mutant; shares compounds with MEKK3 PB1 HTS; in the data active = percent response mostly above about 71%, no sharp cut-off; inactive = mostly below about 38%;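 note: higher means compound restores mutant binding toward wildtype level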
MEKK3-MEK5 inh – MEKK3-MEK5 PB1 inhibition, single concentration confirmation; shares compounds with MEKK3 PB1 HTS; bead flow cytometry, Alexa488-MEK5 binding to MEKK3; active compounds read low; binding response (% of control), % at 10 µM; actives 1.8% (n = 5,900); AID 1894;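 active = binding response below 72% of control, or above a set upper limit, though filed actives all read lower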;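 note: 100% = DMSO only wells and 0% = binding blocked by excess unlabeled MEK5; lower values mean stronger disruption of MEK5 binding to MEKK3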
Active calls of the source: *; i = inactive; nt = no result given; [ ] = remark or other dose.

SMILES	VLA-4 inh	MEKK2wt PB1 HTS	MEKK2 mut-MEK5	MEKK3 PB1 HTS	MEKK2wt confirm	MEKK2mut-MEK5	MEKK3-MEK5 inh
CN(C)CCCN(C(=O)c1sc2ccccc2c1Cl)c1nc2c(F)cccc2s1	9	325*	139*	110	144	27	108
CN(C)C(CNC1CC(C)(C)NC(C)(C)C1)c1cccc(F)c1 (centres undefined)	0	110	3	102	nt	nt	nt
N#C/C(=C(/O)COC(=O)c1ccc(C#N)cc1)c1nc2ccccc2s1	-26	-1.0*[inhibitor]	0	94	96	1	98
CCN(CC)c1ccc(/C=N/Nc2cccc(C)c2)c(O)c1	-18	109	5	100	nt	nt	nt
COC(=O)CSc1ncnc2scc(-c3ccccc3)c12	0	103	-1	106	nt	nt	nt
O=C(Nc1cc(C(F)(F)F)ccc1F)C1CCCCC1	nt	80	-18	72*[inhibitor]	92	-4	94
Cc1ccc2nc(N(CCCN(C)C)C(=O)c3cc(-c4cccs4)nc4ccccc34)sc2c1	12	228*	73*	116	205	63	109
CCOC(=O)C1CCN(S(=O)(=O)c2ccc(-n3cnnn3)c(C)c2)CC1	4	86	-11	79*[inhibitor]	101	-3	102
CCc1cc(=O)oc2c(C)c(OC(C)C(=O)NCCCn3ccnc3)ccc12 (centres undefined)	-2	100	-4	97	nt	nt	nt
COCCN1CCCC(CNCc2cn(C)nc2-c2ccc(Oc3ccccc3)cc2)C1 (centres undefined)	7	124	1	101	nt	nt	nt
Cc1ccc(S(=O)(=O)N(CC(=O)N=Nc2c(O)[nH]c3ccccc23)c2cccc(C)c2)cc1	2	102	0	150*	95	-6	102
OC(CCc1cccc(Cl)c1)c1cccs1 (centres undefined)	19	104	4	100	nt	nt	nt
O=C(COC(=O)c1ccc(Cl)cc1)NC1CCCCCC1	-15	nt	nt	nt	nt	nt	nt
Cc1ccc(N2CC(C(=O)Nc3ccc(S(=O)(=O)N4CCCC4)cc3)CC2=O)cc1 (centres undefined)	15	45*[inhibitor]	-13	60*[inhibitor]	100	9	104
CN1C(=O)C(C)(C)c2cc(S(=O)(=O)N3CCC(C(=O)Nc4ccc(Cl)cc4)CC3)ccc21	-72	96	2	97	nt	nt	nt
Cc1ccc(CCNC(=O)CN2C(=O)COc3ccc(S(=O)(=O)N4CCOCC4)cc32)cc1	8	102	-1	98	nt	nt	nt
O=C(Nn1cnc2ccccc2c1=O)c1ccc(Cl)c([N+](=O)[O-])c1	-1	109	10	107	nt	nt	nt
COc1cc(OC)c2ccc(=O)oc2c1C(CCN1CCCC1)c1ccc2c(c1)OCO2 (centres undefined)	30	101	6	106	nt	nt	nt
Cc1c(/C=N/NC(=O)c2ccccc2O)c2ccccn2c1C(=O)c1ccc(F)cc1	-5	108	1	142*	89	-11	98
O=c1nc(-c2ccccc2)cc(C(F)(F)F)[nH]1	2	96	-5	95	nt	nt	nt
O=C(CSc1nnc(-c2ccccc2)n1C1CCCCC1)N1CCCC1	8	79	-8	74*[inhibitor]	112	8	111
COc1ccccc1N(CN1C(=O)c2ccccc2C1=O)C(=O)c1cccc(C)c1	-24	107	0	141*	-3.0*[inhibitor]	2	103
CCc1ccc(C2=Nn3c(nnc3-c3cccs3)SC2)cc1	1	119	5	126*	95	-2	100
CCN(CC(=O)Nc1ccc(NC(C)=O)cc1)C(=O)c1n[nH]c(=O)c2ccccc12	10	72	-34	55*[inhibitor]	100	4	103
CNC(=O)CC1C(=O)N(c2ccc(OC)cc2)C(=S)N1NC(=O)c1cccc(F)c1 (centres undefined)	3	99	2	97	nt	nt	nt
SMILES	VLA-4 inh	MEKK2wt PB1 HTS	MEKK2 mut-MEK5	MEKK3 PB1 HTS	MEKK2wt confirm	MEKK2mut-MEK5	MEKK3-MEK5 inh
O=C(CSc1nc2ccccc2[nH]1)NCC1CCCO1 (centres undefined)	-4	102	12	97	nt	nt	nt
O=C(Cn1cnc2ccccc2c1=O)Nc1nnc(C2CC2)s1	10	117	28	109	nt	nt	nt
O=[N+]([O-])c1cccc(S(=O)(=O)NC2CC3CCC2C3)c1 (centres undefined)	2	105	1	102	nt	nt	nt
CS(=O)(=O)Nc1ccc(C2=NN(S(C)(=O)=O)C(c3ccc4nccnc4c3)C2)cc1 (centres undefined)	6	nt	nt	3.0*[inhibitor]	70	-6	73
O=C(c1ccc(Cl)cc1)N(Cc1ccco1)C1CCS(=O)(=O)C1 (centres undefined)	9	1.0*[inhibitor]	-32	2.0*[inhibitor]	103	-1	104
COc1ccc(C[C@H]2CN3C(=NC[C@@H]3Cc3ccc(O)cc3)N2C[C@H](C)NC(=O)CCC2CCCCC2)cc1	24	141*	17	115	131	12	89
CCNC(=O)COC(=O)c1cccc(Br)c1	7	39*[inhibitor]	-13	38*[inhibitor]	102	-6	98
Cc1cc(Nc2ccccc2)nc(NCc2ccccc2)n1	-2	167*	67*	110	165	51	110
Cc1ccc(S(=O)(=O)N2CCC(C(=O)OCC(=O)NC3(C#N)CCCCC3)CC2)cc1C	5	nt	nt	nt	nt	nt	nt
O=C1OC(c2cccs2)=N/C1=C/c1ccc(-c2cccc(C(=O)O)c2)o1	nt	90	-4	100	nt	nt	nt
CSc1nc2nc3c(cc2c(=O)n1-c1ccc(C)cc1)COC(C)(C)C3	16	116	29	129*	100	-2	104
CCc1cccc2cc3c(N)c(C(=O)Nc4ccc(S(=O)(=O)N5CCCC5)cc4)sc3nc12	i	67	4	154*	87	-13	99
CC(=O)NCCNC(=O)c1oc2ccccc2c1CSc1ncn[nH]1	16	86	-4	75*[inhibitor]	96	-6	97
NC(=O)COC(=O)c1oc2ccccc2c1CSc1ccc(Cl)cc1	6	114	1	157*	104	1	102
CCOC(=O)c1sc2ncc([N+](=O)[O-])cc2c1N	1	100	11	107	nt	nt	nt
COc1ccc(OCC(=O)Nc2ccc(OC)c(S(=O)(=O)N3CCCCC3)c2)cc1	-8	nt	nt	nt	nt	nt	nt
Cn1ncc(Br)c1C(=O)N1CCN(C(=O)c2ccco2)CC1	20	95	0	94	nt	nt	nt
CCN(Cc1cnn(C)c1)C(=O)CC1C(=O)NCCN1Cc1cccc(OC)c1OC (centres undefined)	-1	90	-3	90	nt	nt	nt
COc1ccccc1C1CN=NC12CCCc1ccccc1C2=O (centres undefined)	1	33*[inhibitor]	-13	24*[inhibitor]	106	5	103
c1ccc(N2CCN(c3nc4ccccc4[nH]3)CC2)nc1	2	84	-4	74*[inhibitor]	94	-6	93
COc1ccccc1CNC(=O)c1ccc(OCc2c(C)noc2C)c(OC)c1	5	1.0*[inhibitor]	-42	2.0*[inhibitor]	105	1	102
CCCCN=C1CC(C)(C)CC(=O)/C1=C(/O)CCCN1C(=O)c2ccccc2C1=O	1	97	-6	98	nt	nt	nt
